Data on 60 compounds can be found in PubChem BioAssay AID588726 (The Scripps Research Institute Molecular Screening Center, 2011).

As usually defined, the inhibition is the change of the read-out against control, counted positive when it falls.

Screen size: about 360,000 compounds; about 8,200 (2.3%) were called active. No stated cut-off is given here; in the data, active means inhibition above about 27%; inactive means the rest. The list comes from a sample in which actives are over-represented; it also holds similar structures and randomly drawn compounds.

Sequence of Fructose-bisphosphate aldolase (Mycobacterium tuberculosis (strain ATCC 25618 / H37Rv)) (P9WQA3 whole entry, looked up): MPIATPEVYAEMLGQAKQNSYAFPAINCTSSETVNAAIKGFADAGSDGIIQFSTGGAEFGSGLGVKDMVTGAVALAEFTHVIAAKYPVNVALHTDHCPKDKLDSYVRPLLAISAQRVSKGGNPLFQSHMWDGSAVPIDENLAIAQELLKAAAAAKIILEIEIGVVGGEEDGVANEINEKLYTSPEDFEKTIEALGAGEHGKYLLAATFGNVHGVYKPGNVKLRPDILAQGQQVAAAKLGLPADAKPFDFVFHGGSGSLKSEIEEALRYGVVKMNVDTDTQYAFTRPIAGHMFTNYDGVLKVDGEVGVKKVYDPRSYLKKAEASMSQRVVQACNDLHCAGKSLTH

This experiment has as its target Fructose-bisphosphate aldolase (Mycobacterium tuberculosis (strain ATCC 25618 / H37Rv)) (UniProt P9WQA3). The experiment is described as follows: M. tuberculosis aldolase activity blockers – biochemical, fluorescence, strain H37Rv, primary screen (AID 588726).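 Further: 0% = vehicle and 100% = reference inhibitor.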 To be noted: purified M. tuberculosis FBA, fluorescence read-out, at 1 µM, hits give high values.
As for `N#CC1(C#N)C(C(=O)C23CC4CC(CC(C4)C2)C3)C12CCOCC2` (stereo not given), the inhibition is 1.25% (inactive).

`COc1ccc(C2CC(c3cccs3)=NN2c2ccccc2)cc1` (stereo not given): the inhibition is 74% (active).

Take `COc1ccccc1-c1sc2ccccc2c1C#CC1(O)CCCCC1`: the inhibition is 6.51% (inactive).

Take `O=C(CC1SC(N2CCCC2)=NC1=O)Nc1ccc(C(=O)NCCc2ccc(F)cc2)cc1` (stereo not given): the inhibition is -0.1% (inactive).

In the case of `C[C@H]1CN([C@@H](C)CO)C(=O)CCCn2cc(nn2)CO[C@@H]1CN(C)C(=O)Nc1ccccc1`, the inhibition is 0.08% (inactive).

Consider `C[N+]1(CCNC(=O)/C=N/O)CCCCC1`, for which the inhibition was 4.51% (inactive).

On to `COc1ccc(N(CC(=O)Nc2ccc(F)c(F)c2)S(=O)(=O)c2c(C)[nH]c(=O)[nH]c2=O)cc1`, for which the inhibition was 0.84% (inactive).

As for `N#CCCN1CCN(S(=O)(=O)c2ccc(S(=O)(=O)NC3CC3)cc2)CC1`, the inhibition is -0.2% (inactive).

Regarding `CC1(C)Oc2ccc3ccc(=O)oc3c2/C(=C/NCCO)C1=O`, the inhibition was 2.48% (inactive).

For the compound `O=C(Nc1ccc([N+](=O)[O-])cc1)C1(c2ccccc2)CCOCC1`, the inhibition is -1.46% (inactive).

As to `CCCN(CCc1ccccc1)C1CCc2c(O)cccc2C1` (stereo not given), the inhibition is 3.16% (inactive).

For the compound `Brc1cnc(N2CCCC2)nc1N1CCCCC1`, the inhibition was 4.23% (inactive).

Regarding `CC1CCCCC1NC(=O)CO/N=C/c1ccc(OC(F)F)cc1` (stereo not given), the inhibition was -0.83% (inactive).

`NC(=O)CCN1CCN(S(=O)(=O)/C=C/c2ccccc2)CC1`: the inhibition is 1.59% (inactive).

For the compound `COCCCNC(=O)CCc1nc2cccnc2n1Cc1ccc(OC)cc1`, the inhibition is -2.9% (inactive).

Turning to `COC(=O)c1sc(N2CCN(Cc3ccccc3)CC2)nc1N`, the inhibition is 1.57% (inactive).

On to `COc1ccc(-c2cn3ccc(C)cc3n2)cc1`, for which the inhibition is 70.2% (active).

In the case of `CCNC(=S)N(CCN(CC)CC)Cc1cc2cc3c(cc2[nH]c1=O)OCCO3`, the inhibition was 22% (inactive).

`O=C(NC1CCCC1)C(c1c(F)cccc1Cl)N(C(=O)c1csnn1)C1CC1` (stereo not given): the inhibition was -1.18% (inactive).

Turning to `Cc1ccc(C(C(=O)NC2CCCCC2)N(C(=O)c2csnn2)C2CC2)o1` (stereo not given), the inhibition is 1.93% (inactive).

As for `Cc1nc2nc(C)c(NS(=O)(=O)c3ccc(C(C)(C)C)cc3)c(=O)n2[nH]1`, the inhibition was 1.79% (inactive).

For `Cc1noc(C)c1-c1ccc2ncnc(NC(C)c3ccco3)c2c1` (stereo not given), the inhibition is 8.84% (inactive).

Consider `Nc1ccc2c(c1)C(O)c1ccc(Cl)cc1-2` (stereo not given), for which the inhibition is 0.95% (inactive).

`CCSc1nnc(-c2cc3c(s2)-c2ccccc2CC3)o1`: the inhibition is 61.2% (active).

Consider `CC1=CC=CC2=N/C(=N\S(=O)(=O)c3ccc(F)cc3F)c3ccccc3CN12`, for which the inhibition was 1.29% (inactive).

On to `COc1ccc(NC(=O)C2Cc3c(-c4ccc5c(c4)OCO5)ccnc3O2)cn1` (stereo not given), for which the inhibition was 64.8% (active).

In the case of `COc1ccccc1OCC(=O)OCc1cc(-c2ccco2)on1`, the inhibition is 2.93% (inactive).

Consider `CCC(=O)Nc1cccc(C2=NOC3(C2)C[C@@H](C(N)=O)N(C(=O)c2cc([N+](=O)[O-])cc([N+](=O)[O-])c2C)C3)c1` (stereo not given in full), for which the inhibition is -2.54% (inactive).

Take `CC(C)CNC(=O)/C=C/C(=O)O`: the inhibition is 10.5% (inactive).

For `CCOC(=O)CSc1nc(C)cc2c1C(=O)OC2`, the inhibition is -3.48% (inactive).

In the case of `Cn1cncc1COC(=O)c1ccc(Cl)cc1`, the inhibition was 3.05% (inactive).

Regarding `Cc1sc2nc(-c3ccccc3F)oc(=O)c2c1C`, the inhibition is -0.79% (inactive).

On to `CC(CO)NCC12CC3CC(CC(C3)C1)C2` (stereo not given), for which the inhibition was -1.08% (inactive).

Turning to `COc1ccc(S(=O)(=O)N2CCN(c3cnccn3)CC2)cc1`, the inhibition was 2.14% (inactive).

Turning to `CCOC(=O)c1cnc2sccn2c1=O`, the inhibition is 20.1% (inactive).

Take `O=S(=O)(c1ccccc1)c1nc(-c2ccccc2)oc1NCCCN1CCOCC1`: the inhibition was -3.13% (inactive).

For `CN1CCN(CCCNC(=O)c2ccc(/C=C3\Oc4ccccc4N(Cc4ccc(Cl)cc4)C3=O)cc2)CC1`, the inhibition was 80.8% (active).

Consider `CCOC(=O)NN1C(=O)c2ccccc2NC1c1ccccc1O` (stereo not given), for which the inhibition is 26.2% (inactive).

On to `Cc1cc(=O)[nH]c(SCc2ccc(Cl)cc2)n1`, for which the inhibition is 0.44% (inactive).

`Cc1cc(C)cc(OCC(=O)NNC(=O)c2cc3ccccc3oc2=O)c1`: the inhibition was 1.86% (inactive).

Take `O=c1[nH]c(-c2ccccc2)c(-c2ccccc2)[nH]1`: the inhibition is 133% (active).

With `c1ccc(-c2cn3c(n2)CCc2ccc4cccnc4c2-3)cc1`, the inhibition was 6.65% (inactive).

Regarding `COCCCN1C(=O)C(=O)/C(=C(/O)c2ccc(S(=O)(=O)N3CCOCC3)cc2)C1c1ccc(F)cc1` (stereo not given), the inhibition was 4.42% (inactive).

For the compound `Cc1ccc(SCC(=O)NNC(=O)c2ccc(S(C)(=O)=O)cc2)cc1`, the inhibition is 0.63% (inactive).

Consider `COC(=O)C1=CO[C@@H](O[C@@H]2O[C@H](CO)[C@@H](O)[C@H](O)[C@H]2O)C2C1C[C@H](O)[C@@H]2C` (stereo not given in full), for which the inhibition is -0.2% (inactive).

For the compound `CC1=C(C(=O)N2CCOCC2)CC(CC(=O)NCc2cccs2)C(=O)N1CCCN1CCCC1=O` (stereo not given), the inhibition was 2.87% (inactive).

`Cc1ccc(N(CC(=O)NC2CCCCC2)C(=O)CCCC(=O)Nc2ccccn2)c(C)c1`: the inhibition is 3.51% (inactive).

Take `COCCN(CCOC)c1nc(N)c2c(N)nc3c(c2c1C#N)CC(=O)N3Cc1ccc(Cl)cc1`: the inhibition was 32.8% (active).

As to `CSc1ccc(CN2C(=O)NC3(CCCCCC3)C2=O)cc1`, the inhibition was 6.55% (inactive).

`Cc1cc(C)c2c(Cn3ccnc3)cc(=O)oc2c1`: the inhibition was 0% (inactive).

On to `COc1ccc(C(=O)/C=C/Nc2ccccn2)cc1`, for which the inhibition was 4.41% (inactive).

As for `CCOc1ccc(-c2nnc(-c3ccco3)o2)cc1`, the inhibition is 54% (active).

`Cc1ccccc1CN1CCNC(=O)C1CC(=O)NCCC1=CCCCC1` (stereo not given): the inhibition was 2.98% (inactive).

As to `CC[C@@H]1Cc2cc(O)ccc2C2=C1c1ccc(O)cc1C[C@H]2CC`, the inhibition was 89.3% (active).

Turning to `CCOC(=O)CNC(=O)CSc1ncccc1-c1nc2ccccc2[nH]1`, the inhibition is 8.03% (inactive).

Take `O=C(CCNC(=O)c1ccccc1)NN=Cc1ccc(Br)o1`: the inhibition was 0.48% (inactive).

`C=CCO/N=C/C1=C(O)C(C(=O)OC)C(C)(C)CC1=O` (stereo not given): the inhibition is 0.55% (inactive).

As for `CCOc1ccccc1C1C(C(=O)OC)=CN(C)C=C1C(=O)OC`, the inhibition is 180% (active).

On to `CN(CCc1ccccn1)S(=O)(=O)c1ccc2c3c(cccc13)C(=O)N2`, for which the inhibition is 50.8% (active).

In the case of `Cc1[nH]n(-c2ccccc2)c(=O)c1CCOC(=O)c1ccc(C(F)(F)F)cc1`, the inhibition is -0.48% (inactive).
